# Where “and” joins values, the source holds several entries; their conditions need not be identical. Equal values may be shown once. About 1,800 (2.5%) of roughly 73,000 compounds were called active. Not shown: some 13% with an inconclusive outcome. Calls come from the whole dose curve; as a rule, active = well fitted activation curve with a large enough effect; inconclusive = small, poorly fitted or top-dose-only effect; inactive = no such curve, though single readings can be large or run the other way. Many of the other results were omitted from the sample, so actives are more common in it than they were.
# Experiment: qHTS Assay for Agonists of the Thyroid Stimulating Hormone Receptor: Activators of Intracellular cAMP Concentrations in Parental HEK 293; note: nearly all actives have a fitted effect of over 55% in size; for activation: % of control where 0% means no effect
# Details: parental HEK293 CNG cAMP sensor, membrane potential fluorescence; series mostly up to 57.1 µM; activation: at the top concentration
# How it was run: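 Parental HEK 293 cells stably expressing a cAMP-gated CNG channel were loaded with membrane potential dye containing 100 uM RO 20-1724 for 60 min. Compound added for 30 min; depolarization read as fluorescence intensity at 590 nm.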
# Potency is the fitted concentration of half-maximal effect.
SMILES,activation,Potency
COC(=O)C1=C(C)N(Cc2ccccc2)C2=C3C(=O)N(c4ccccc4)C(=O)C3[C@@](O)(C(=O)OC)C(=O)N2C1c1ccccc1 (some centres undefined),9.18% [at 11.4 µM] (inactive) and 2.67% [at 11.4 µM] (inactive),–
COC(=O)[C@@H]1CC[C@H](C)[C@@H](c2ccc(C)cc2)N1C(=O)c1ccc(/C=N\OC[C@@H](O)COCc2ccco2)cc1,44.4% [at 11.4 µM] (inactive),–
CC(C)N(C(=O)COC(=O)c1ccccc1C(=O)N1CCN(c2ccc(F)cc2)CC1)C(C)C,7.82% (inactive),–
CCOC(=O)C1CCN(C(c2cc3cc(C)cc(C)c3[nH]c2=O)c2nnnn2C2CCCCC2)CC1 (centres undefined),14.4% (inactive),–
Cn1c2c(c(=O)n(C)c1=O)CN(Cc1ccco1)CN2,23.6% (inactive),–
Cc1ccc2c(c1)c1ncn(CCC3=CCCCC3)c(=O)c1n2C,18.7% (inactive),–
CC1=CC(C)(C)N(C(=O)CSc2nnc(-c3ccccc3)o2)c2ccc(C)cc21,–,2 µM (active)
O=C(CN1CCN(c2ccccc2F)CC1)c1ccc2c(c1)OCO2,5.84% (inactive),–
CCOc1ccccc1C(=O)NCc1ccco1,22.2% (inactive),–
CCOC(=O)c1nnn(-c2nc(OC)nc(N(C)C)n2)c1-c1ccccc1,19.1% (inactive),–
COc1ccccc1-c1nc(NCCNC(C)=O)c2ccccc2n1,8.51% (inactive),–
O=C(c1ccncc1)N1CCC2(CCCN(C(c3ccccc3)c3ccccc3)C2)CC1,–,10 µM (active)
CC(C)(C)NC(=O)C(c1ccco1)N(Cc1ccc2c(c1)OCO2)C(=O)Cn1nnc2ccccc21 (centres undefined),–,15.8 µM (active)
COC(=O)[C@H](C)[C@H]1C[C@]1(C)[C@H](NC(=O)OCc1ccccc1)c1ccccc1,–,2 µM (active)
CC(=O)N1CCC2(CCCN(Cc3ccc(C#N)cc3)C2)CC1,5.48% (inactive),–
Nc1nonc1-c1nc2ccccc2n1CCC(=O)O,2.08% (inactive),–
Cc1cc(C)n(-c2nc(SCC(=O)N3CCCC3)c3c4c(sc3n2)CCCC4)n1,19.1% (inactive),–
CCC(=O)c1cc2c(cc1NC(=O)c1cccs1)OCCO2,-57.7% (inactive),–
Cn1c(SCC(=O)c2cccs2)nnc1-c1ccco1,-17.6% (inactive),–
CC(C)[C@H](NC(=O)Nc1ccc(S(N)(=O)=O)cc1)C(=O)O,3.41% (inactive),–
COc1ccccc1CNc1ncncc1-c1cccc(NS(C)(=O)=O)c1,0.742% (inactive),–
Cn1nnc(NC(=O)CSc2ncn[nH]2)n1,1.91% (inactive),–
Fc1ccc(-c2nnc(CSc3nnc(-c4ccc5c(c4)OCO5)o3)o2)cc1,–,25.1 µM (active)
COc1ccccc1CNCc1cccs1,10.6% (inactive),–

SMILES,activation,Potency
CCOC(=O)CCC(=O)OCC(=O)NC(C)C1CC2CCC1C2 (centres undefined),5.54% (inactive),–
Cc1cccc(OCc2nnc(SCn3nnc4ccccc4c3=O)o2)c1,–,25.1 µM (active)
c1ccc(Oc2ccccc2)cc1,-32.5% (inactive),–
CCCOc1ccc2c3c(c(=O)oc2c1OCCC)CCC3,–,3.16 µM (active)
CC(C)C(c1nnnn1CCc1ccccc1)N1CCN(C(=O)c2ccco2)CC1 (centres undefined),20.5% (inactive),–
NCCCNCCCCN(CCCN)/[N+]([O-])=N/O,3.09% (inactive),–
CCN1CCCC1CNc1ncnc2c1[nH]c1ccc(F)cc12 (centres undefined),10.1% (inactive),–
COc1ccc(CCn2nnnc2C(c2ccccc2)N2CCN(C)CC2)cc1OC (centres undefined),26.2% (inactive),–
N/C(=N\c1nc2ccccc2o1)NC(=O)C(Cc1ccccc1)N1C(=O)c2ccccc2C1=O (centres undefined),6.18% (inactive),–
CN(C)CCCCNC(=O)c1ccc(Cc2nc3ccccc3[nH]2)cc1,3.13% (inactive),–
CCCCCCCCCCCC(=O)O[C@H](CC(=O)O)C[N+](C)(C)C,10.1% (inactive),–
COc1ccc(OC)c(C(=O)c2coc3ccc(O)c(CN4CCOCC4)c23)c1,17.1% (inactive),–
Cn1c(/C(C#N)=C2/CCCCCN2)nc2ccccc21,8.85% (inactive),–
O=C(CSc1nnc(-c2cccs2)n1-c1ccccc1)NCc1ccco1,23.2% (inactive),–
CO[C@H]1COC(=O)CCC[C@@H](C)[C@H](OC)COC(=O)[C@@H](C)NC(=O)C/C=C\[C@@H]1C,4.76% [at 11.4 µM] (inactive),–
C/C(=C\C(=O)c1ccccc1)Nc1cccc(O)c1,5.02% [at 11.4 µM] (inactive),–
CCOC(=O)c1ccc(COC(=O)c2cc(=O)[nH]c3ccccc23)o1,3.05% (inactive),–
CC12CCC(C(=O)N3CCN(c4ncccn4)CC3)(c3nc4ccccc4nc31)C2(C)C (centres undefined),12.7% (inactive),–
CCCC[C@@H]1C[C@H]1C(NC(=O)c1ccc(-c2ccccc2)cc1)c1ccc(-c2ccccc2)cc1 (some centres undefined),1.42% (inactive),–
C=CCc1cccc2cc(C(=O)OCC)c(=O)oc12,12.2% (inactive),–
O=P(O)(CN1CCCCC1)CN1CCCCC1,4.02% (inactive),–
COc1ccc(CC(=O)Nc2c3c(nn2-c2cccc(Cl)c2)CS(=O)C3)cc1 (centres undefined),26.7% (inactive),–
O=C(CC1(O)C(=O)N(CN2CCOCC2)c2ccccc21)c1ccccc1 (centres undefined),1.28% (inactive),–
O=C(c1cccc(F)c1)N1CCC2(CC1)CCN(c1ccccc1)CC2,-0.919% (inactive),–

SMILES,activation,Potency
CCCN(CCC)C(=O)C1c2ccccc2Oc2ccccc21,–,12.6 µM (active)
CCn1c(CNc2ccc(OC)cc2)nnc1SCC(=O)c1ccc(OC)cc1,3.65% (inactive),–
O=C(NCc1ccco1)c1nc(-c2ccccc2)n(-c2ccccc2)n1,22.4% (inactive),–
N#CC1=C(N)OC2=C(C(=O)CCC2)C1C1CC=CCC1 (centres undefined),9.36% (inactive),–
CNc1nc(-c2ccccc2OC)nc2ccccc12,-50.8% (inactive),–
CCc1cc(=O)oc2cc(OCC(=O)N3CCCc4ccccc43)ccc12,-4.75% (inactive),–
COc1ccc(NC(=O)CCNC(=O)Cn2ccc3ccccc3c2=O)c(OC)c1,-3.68% (inactive),–
COCCNc1nc(-n2nc(C)cc2C)nc2sc3c(c12)CCCC3,–,15.8 µM (active)
Cc1ccc(Cn2c(NC(=O)c3ccco3)nc3ccccc32)cc1,–,25.1 µM (active)
COCn1c(COc2ccccc2)nc2ccccc21,25.1% [at 11.4 µM] (inactive),–
COc1ccccc1-c1cc(NCc2cccs2)ncn1,–,31.6 µM (active)
O=C(c1ccco1)N1CCN(C(=O)C2c3ccccc3Oc3ccccc32)CC1,14.5% (inactive),–
COCCNc1cc(-c2c(C)noc2C)ncn1,2.35% (inactive),–
COc1ccccc1Oc1ccc(S(=O)(=O)Nc2cccnc2)cc1,19.7% (inactive),–
CS(=O)(=O)N1CCN(C(=O)c2cc3ccccc3oc2=O)CC1,-3.19% (inactive),–
Cc1ccc(C(=O)N2CCN(C3CCCCC3)CC2)s1,-11.9% (inactive),–
COc1ccccc1Nc1ncnc2c1oc1ccccc12,–,31.6 µM (active)
Cn1nnnc1SCC(=O)N1CCN(Cc2ccccc2)CC1,-19.6% (inactive),–
CCC(C)(C)n1nnnc1C(c1cccs1)N1CCN(Cc2ccccc2)CC1 (centres undefined),–,12.6 µM (active)
COc1cc(-c2nn3c(-c4cccc(C)c4)nnc3s2)cc(OC)c1OC,19.4% (inactive),–
CCCOc1ccc(NC(=O)C2CCCNC2=O)cc1 (centres undefined),6.39% (inactive),–
CC(C)(C)c1cc(CN2CCN(CCC#N)CC2)cc(C(C)(C)C)c1O,–,7.94 µM (active)
CCc1ccc(NC(=O)CSc2nc3ccccc3c(=O)n2CCN2CCOCC2)cc1,–,31.6 µM (active)
C=CCOC(=O)C(C(C)=O)C(NC(=O)OC)c1ccccc1 (centres undefined),4.24% [at 11.4 µM] (inactive),–

SMILES,activation,Potency
O=C(Nc1ccccc1)N[C@H]1C[C@H](C(=O)O)Nc2cc(Cl)cc(Cl)c21,8% (inactive),–
COc1ccc(OC)c(C(=O)c2coc3ccc(OC)cc23)c1,–,10 µM (active)
Fc1ccc(Cn2nnnc2C(c2cccs2)N2CCCCCC2)cc1 (centres undefined),–,31.6 µM (active)
CCOc1cc(/C=N/O)cc(Br)c1OC,15% [at 11.4 µM] (inactive),–
Cc1ccc(S(=O)(=O)Cn2nnnc2CN2CCN(Cc3ccc4c(c3)OCO4)CC2)cc1,20% (inactive),–
O=C(CSc1nnc(-c2cccnc2)n1Cc1ccco1)c1ccc(Cl)cc1,19.9% (inactive),–
C[C@@H](c1ccccc1)N1C(=O)[C@H]2[C@H]3[C@H](O)[C@H](O)C/C(=N/OC[C@@H](O)COCc4ccco4)[C@@H]3CC[C@@H]2C1=O,5.7% [at 11.4 µM] (inactive),–
O=C1C(c2ccccn2)=[N+]([O-])c2ccccc21,4.84% (inactive),–
CC(C)CN1CCc2nc(-c3ccccc3)c3c(c2C1)COC(C)C3 (centres undefined),-2.08% [at 11.4 µM] (inactive),–
Cc1nc2cnc(N3CCN(C)CC3)nc2n(C[C@H]2CCCO2)c1=O,-4.71% (inactive),–
O=C(Nc1ccc(S(=O)(=O)N2CCCCC2)cc1)c1cnccn1,-2.44% (inactive),–
Cc1cc(/C=N/n2cnnc2)c(C)n1-c1ccc2ncccc2c1,–,3.98 µM (active)
CCN(CC)C(=O)CCC(=O)Nc1ccc(C(=O)OC)cc1,2.85% (inactive),–
C[C@@H]1O[C@@H](O[C@@H]2[C@@H](O)[C@H](OCCc3ccc(O)c(O)c3)O[C@H](CO[C@@H]3O[C@H](CO)[C@@H](O)[C@H](O)[C@H]3O)[C@H]2OC(=O)/C=C/c2ccc(O)c(O)c2)[C@H](O)[C@H](O)[C@H]1O,23.7% (inactive),–
COC(=O)[C@@H](NC(=O)NCc1cccc(OC)c1)C(C)C,7.43% (inactive),–
O=C(Nc1cccc(NC(=O)N2CCN(c3ccccc3)CC2)c1)N1CCN(c2ccccc2)CC1,-10.9% (inactive),–
Cn1c(=O)c2c(nc(CN3CCOCC3)n2Cc2ccccc2)n(C)c1=O,-0.85% (inactive),–
Oc1ccc2ccccc2c1C=NCc1c(O)ccc2ccccc12,1.97% [at 11.4 µM] (inactive),–
COCCn1c(CN2CCC(Cc3ccccc3)CC2)nc2c1c(=O)n(C)c(=O)n2C,24.7% (inactive),–
COc1ccc(C2=NOC(C(=O)NCc3ccco3)C2)cc1OC (centres undefined),8.46% [at 2.29 µM] (inactive),–
CC(=O)N1CCN(c2ccc(NCc3ccc(C(C)C)cc3)cc2)CC1,–,3.98 µM (active)
COc1ccc(-c2nc(CS(=O)CC(=O)N3CCc4ccccc4C3)c(C)o2)cc1 (centres undefined),-0.822% (inactive),–

# From PubChem BioAssay AID938 (National Center for Advancing Translational Sciences (NCATS), 2007)
